# Only a selection was taken, and the strongest signals are over-represented in it overall.
# What was measured:
# Experiment in all cases: glycan array binding signal (z-score within array); higher = stronger binding
# Details in all cases: glycan notation: IUPAC condensed, linker removed
# [1] = target: Fuc(a1-2)Gal(b1-3)GlcNAc
# How it was run: (§1)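 The Consortium for Functional Glycomics database supplied 3228 glycan arrays, of which those lacking an available protein sequence were dropped. The binding signal, a within-array Z-score, was averaged across arrays of the same protein sequence and across linkers. Negative scores can be read as non-binding.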
# [2] = target: Fuc(a1-2)Gal(b1-3)GlcNAc(b1-2)Man(a1-3)[Fuc(a1-2)Gal(b1-3)GlcNAc(b1-2)Man(a1-6)]Man(b1-4)GlcNAc(b1-4)GlcNAc
# How it was run: as §1
# [3] = target: Fuc(a1-2)Gal(b1-3)GlcNAc(b1-3)Gal(b1-4)Glc
# How it was run: as §1
# [4] = target: Fuc(a1-2)Gal(b1-3)GlcNAc(b1-3)[Gal(b1-4)GlcNAc(b1-6)]Gal(b1-4)Glc
# How it was run: as §1
# [5] = target: Fuc(a1-2)Gal(b1-3)GlcNAc(b1-3)[Neu5Ac(a2-6)Gal(b1-4)GlcNAc(b1-6)]Gal(b1-4)Glc
# How it was run: as §1
# [6] = target: Fuc(a1-2)Gal(b1-4)GlcNAc(b1-2)[Fuc(a1-2)Gal(b1-4)GlcNAc(b1-4)]Man(a1-3)[Fuc(a1-2)Gal(b1-4)GlcNAc(b1-2)Man(a1-6)]Man(b1-4)GlcNAc(b1-4)GlcNAc
# How it was run: as §1
# [7] = target: Fuc(a1-2)Gal(b1-4)GlcNAc(b1-3)Gal(b1-4)GlcNAc(b1-3)Gal(b1-4)GlcNAc
# How it was run: as §1
# [8] = target: Fuc(a1-2)[Gal(a1-3)]Gal(b1-3)GlcNAc
# How it was run: as §1
# [9] = target: Fuc(a1-2)[Gal(a1-3)]Gal(b1-3)GlcNAc(b1-6)GalNAc
# How it was run: as §1
# [10] = target: Fuc(a1-2)[GalNAc(a1-3)]Gal(b1-3)GlcNAc(b1-6)GalNAc
# How it was run: as §1
# [11] = target: Fuc(a1-2)[GalNAc(a1-3)]Gal(b1-4)[Fuc(a1-3)]GlcNAc(b1-3)GalNAc
# How it was run: as §1
# [12] = target: Gal(a1-4)Gal(b1-4)GlcNAc
# How it was run: as §1
# [13] = target: Gal(b1-3)GlcNAc(a1-3)Gal(b1-4)GlcNAc
# How it was run: as §1
# [14] = target: Gal(b1-3)GlcNAc(b1-3)Gal(b1-4)GlcNAc(b1-3)Gal(b1-4)GlcNAc(b1-2)[Gal(b1-3)GlcNAc(b1-3)Gal(b1-4)GlcNAc(b1-3)Gal(b1-4)GlcNAc(b1-6)]Man(a1-6)[Gal(b1-3)GlcNAc(b1-3)Gal(b1-4)GlcNAc(b1-3)Gal(b1-4)GlcNAc(b1-2)Man(a1-3)]Man(b1-4)GlcNAc(b1-4)[Fuc(a1-6)]GlcNAc
# How it was run: as §1
# [15] = target: Gal(b1-3)GlcNAc(b1-3)Gal(b1-4)GlcNAc(b1-6)[Gal(b1-3)GlcNAc(b1-3)]Gal(b1-4)Glc
# How it was run: as §1
# [16] = target: Gal(b1-3)[Fuc(a1-4)]GlcNAc(b1-3)Gal(b1-4)GlcNAc
# How it was run: as §1
# [17] = target: Gal(b1-4)GlcNAc(b1-2)[Gal(b1-4)GlcNAc(b1-4)]Man(a1-3)[GlcNAc(b1-4)][Gal(b1-4)GlcNAc(b1-2)Man(a1-6)]Man(b1-4)GlcNAc(b1-4)GlcNAc
# How it was run: as §1
# [18] = target: Gal(b1-4)GlcNAc(b1-2)[Gal(b1-4)GlcNAc(b1-6)]Man(a1-6)[Gal(b1-4)GlcNAc(b1-2)Man(a1-3)]Man(b1-4)GlcNAc(b1-4)[Fuc(a1-6)]GlcNAc
# How it was run: as §1
# [19] = target: Gal(b1-4)GlcNAc(b1-3)Gal(b1-4)GlcNAc(b1-3)Gal(b1-4)GlcNAc
# How it was run: as §1
# [20] = target: Gal(b1-4)GlcNAc(b1-3)Gal(b1-4)GlcNAc(b1-3)Gal(b1-4)GlcNAc(b1-3)Gal(b1-4)GlcNAc(b1-3)Gal(b1-4)GlcNAc(b1-2)[Gal(b1-4)GlcNAc(b1-3)Gal(b1-4)GlcNAc(b1-3)Gal(b1-4)GlcNAc(b1-3)Gal(b1-4)GlcNAc(b1-3)Gal(b1-4)GlcNAc(b1-6)]Man(a1-6)[Gal(b1-4)GlcNAc(b1-3)Gal(b1-4)GlcNAc(b1-3)Gal(b1-4)GlcNAc(b1-3)Gal(b1-4)GlcNAc(b1-3)Gal(b1-4)GlcNAc(b1-2)Man(a1-3)]Man(b1-4)GlcNAc(b1-4)[Fuc(a1-6)]GlcNAc
# How it was run: as §1
# [21] = target: Gal3S(b1-3)GalNAc
# How it was run: as §1
# [22] = target: GalNAc(a1-3)GalNAc(b1-3)Gal(a1-4)Gal(b1-4)Glc
# How it was run: as §1
# [23] = target: GlcA3S(b1-3)Gal(b1-4)GlcNAc(b1-3)Gal(b1-4)Glc
# How it was run: as §1
# [24] = target: GlcNAc(b1-2)[GlcNAc(b1-4)]Man(a1-3)[GlcNAc(b1-4)][GlcNAc(b1-2)Man(a1-6)]Man(b1-4)GlcNAc(b1-4)GlcNAc
# How it was run: as §1
# [25] = target: GlcNAc(b1-3)Gal(b1-4)GlcNAc(b1-3)Gal(b1-4)GlcNAc(b1-3)GalNAc
# How it was run: as §1
# [26] = target: GlcNAc(b1-3)[GlcNAc(b1-6)]GalNAc
# How it was run: as §1
# [27] = target: Kdn(a2-3)Gal(b1-4)Glc
# How it was run: as §1
# [28] = target: Man(a1-2)Man(a1-3)Man
# How it was run: as §1
# [29] = target: Man(a1-3)[Man(a1-6)]Man(a1-6)[Man(a1-3)]Man
# How it was run: as §1
# [30] = target: Man(b1-4)GlcNAc
# How it was run: as §1
# [31] = target: Neu5Ac(a2-3)Gal(b1-3)[Fuc(a1-4)]GlcNAc
# How it was run: as §1
# [32] = target: Neu5Ac(a2-3)Gal(b1-4)GlcNAc(b1-2)Man(a1-3)[Neu5Ac(a2-3)Gal(b1-4)GlcNAc(b1-2)Man(a1-6)]Man(b1-4)GlcNAc(b1-4)[Fuc(a1-6)]GlcNAc
# How it was run: as §1
# [33] = target: Neu5Ac(a2-3)Gal(b1-4)GlcNAc(b1-2)[Neu5Ac(a2-3)Gal(b1-4)GlcNAc(b1-4)]Man(a1-3)[GlcNAc(b1-4)][Neu5Ac(a2-3)Gal(b1-4)GlcNAc(b1-2)[Neu5Ac(a2-3)Gal(b1-4)GlcNAc(b1-6)]Man(a1-6)]Man(b1-4)GlcNAc(b1-4)GlcNAc
# How it was run: as §1
# [34] = target: Neu5Ac(a2-3)Gal(b1-4)GlcNAc(b1-3)Gal(b1-4)GlcNAc(b1-3)Gal(b1-4)GlcNAc
# How it was run: as §1
# [35] = target: Neu5Ac(a2-3)Gal(b1-4)GlcNAc(b1-6)[Neu5Ac(a2-3)Gal(b1-3)]GalNAc
# How it was run: as §1
# [36] = target: Neu5Ac(a2-3)Gal(b1-4)[Fuc(a1-3)]GlcNAc(b1-3)Gal(b1-4)[Fuc(a1-3)]GlcNAc(b1-3)Gal(b1-4)[Fuc(a1-3)]GlcNAc
# How it was run: as §1
# [37] = target: Neu5Ac(a2-6)Gal(b1-4)GlcNAc(b1-3)Gal(b1-3)GlcNAc
# How it was run: as §1
# [38] = target: Neu5Ac(a2-6)Gal(b1-4)GlcNAc(b1-3)Gal(b1-4)GlcNAc(b1-3)[Neu5Ac(a2-6)Gal(b1-4)GlcNAc(b1-3)Gal(b1-4)GlcNAc(b1-6)]GalNAc
# How it was run: as §1
# [39] = target: Neu5Ac(a2-6)GalNAc
# How it was run: as §1
# [40] = target: Neu5Ac(a2-8)Neu5Ac(a2-3)Gal(b1-4)Glc
# How it was run: as §1
# [41] = target: Neu5Ac(a2-8)Neu5Ac(a2-8)Neu5Ac(a2-3)[Gal(b1-3)GalNAc(b1-4)]Gal(b1-4)Glc
# How it was run: as §1
binder,measurement,setting,value
"FliC (Pseudomonas aeruginosa), P72151 (protein) MALTVNTNIASLNTQRNLNASSNDLNTSLQRLTTGYRINSAKDDAAGLQISNRLSNQISGLNVATRNANDGISLAQTAEGALQQSTNILQRIRDLALQSANGSNSDADRAALQKEVAAQQAELTRISDTTTFGGRKLLDGSFGTTSFQVGSNAYETIDISLQNASASAIGSYQVGSNGAGTVASVAGTATASGIASGTVNLVGGGQVKNIAIAAGDSAKAIAEKMDGAIPNLSARARTVFTADVSGVTGGSLNFDVTVGSNTVSLAGVTSTQDLADQLNSNSSKLGITASINDKGVLTITSATGENVKFGAQTGTATAGQVAVKVQGSDGKFEAAAKNVVAAGTAATTTIVTGYVQLNSPTAYSVSGTGTQASQVFGNASAAQKSSVASVDISTADGAQNAIAVVDNALAAIDAQRADLGAVQNRFKNTIDNLTNISENATNARSRIKDTDFAAETAALSKNQVLQQAGTAILAQANQLPQAVLSLLR",glycan array binding signal (z-score),[1],-0.166
same,glycan array binding signal (z-score),[2],-0.133
same,glycan array binding signal (z-score),[3],-0.154
same,glycan array binding signal (z-score),[4],-0.067
same,glycan array binding signal (z-score),[5],2.82
same,glycan array binding signal (z-score),[6],-0.117
same,glycan array binding signal (z-score),[7],-0.151
same,glycan array binding signal (z-score),[8],-0.118
same,glycan array binding signal (z-score),[9],0.094
same,glycan array binding signal (z-score),[10],2.71
same,glycan array binding signal (z-score),[11],-0.134
same,glycan array binding signal (z-score),[12],0.061
same,glycan array binding signal (z-score),[13],-0.119
same,glycan array binding signal (z-score),[14],2.32
same,glycan array binding signal (z-score),[15],-0.165
same,glycan array binding signal (z-score),[16],-0.193
same,glycan array binding signal (z-score),[17],-0.178
same,glycan array binding signal (z-score),[18],1.27
same,glycan array binding signal (z-score),[19],-0.189
same,glycan array binding signal (z-score),[20],3.23
same,glycan array binding signal (z-score),[21],-0.09
same,glycan array binding signal (z-score),[22],-0.183
same,glycan array binding signal (z-score),[23],-0.191
same,glycan array binding signal (z-score),[24],1.69
same,glycan array binding signal (z-score),[25],-0.143
same,glycan array binding signal (z-score),[26],-0.16
same,glycan array binding signal (z-score),[27],-0.115
same,glycan array binding signal (z-score),[28],-0.16
same,glycan array binding signal (z-score),[29],-0.152
same,glycan array binding signal (z-score),[30],-0.177
same,glycan array binding signal (z-score),[31],-0.192
same,glycan array binding signal (z-score),[32],20.9
same,glycan array binding signal (z-score),[33],8.36
same,glycan array binding signal (z-score),[34],0.251
same,glycan array binding signal (z-score),[35],0.476
same,glycan array binding signal (z-score),[36],3.22
same,glycan array binding signal (z-score),[37],-0.117
same,glycan array binding signal (z-score),[38],-0.127
same,glycan array binding signal (z-score),[39],1.71
same,glycan array binding signal (z-score),[40],2.98
same,glycan array binding signal (z-score),[41],-0.227

# — the supplement of paper PMC8728848
